Experimental data as given in PubChem BioAssay (NCI).
The panel holds about 83,000 compounds, 20% with a hit somewhere; the sample as a whole holds those more often.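 The endpoint reported here, percent growth, reads 100 for growth as untreated, 0 for no net growth and -100 for all cells dead.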 Unmarked numbers belong to inactive results. The source made the active and inactive calls. The calls were made as follows: active = growth percent below 10; inactive = the rest.

test system: HL-60(TB) leukemia; assay: NCI-60 one-dose screen, 48 h (100 = growth as untreated, 0 = no growth, -100 = all killed); settings: 10 µM unless noted

Structure (SMILES) | growth
COc1cc2nccc(Oc3ccc(NC(=O)C4(C(=O)Nc5ccc(F)cc5)CC4)cc3)c2cc1Oc1ccc(N)cn1 | 22.9%
Oc1ccc(N=Cc2ccccc2O)cc1 | 63.3%
CC[C@@H](C(=O)[C@@H](C)[C@@H](O)[C@H](C)[C@@H]1O[C@@H]([C@@H](CC)C(=O)O)CC[C@@H]1C)[C@H]1OC2(C=C[C@@H](O)[C@]3(CC[C@@](C)([C@H]4CC[C@](O)(CC)[C@H](C)O4)O3)O2)[C@H](C)C[C@@H]1C (stereo not given in full) | -45.6% (active)
CC(=O)Nc1nc(C)c(C(=O)NNC(=O)Nc2ccccc2)s1 | 108%
CC(=O)C1=C(C)NC(SCc2nnc(-c3ccc(C)cc3)o2)=NC1c1ccc(F)cc1 (stereo not given) | 80.8%
COCCn1cc(-c2csc(-c3c[nH]c4ccccc34)n2)c2cccnc21 | 14.1%
O=c1c2cc(Cl)ccc2oc2ccc(OCCCCCN3CCCCCC3)cc12 | 54.2%
O=C(CN1C(=O)/C(=C/c2ccco2)SC1=S)NCCc1c[nH]c2ccc(F)cc12 | 95.9%
Cc1c(NCC(=O)Nc2nc3ccccc3[nH]2)c(=O)n(-c2ccccc2)n1C | 98.5%
CC[C@@]12C=CCN3CC[C@]4(c5cc(NC(=O)COc6cc(OCC(=O)Nc7cc8c(cc7OC)N(C)[C@H]7[C@@](O)(C(=O)OC)[C@H](OC(C)=O)[C@]9(CC)C=CCN%10CC[C@]87[C@@H]%109)cc7oc(-c8ccccc8)cc(=O)c67)c(OC)cc5N(C)[C@@H]4[C@](O)(C(=O)OC)[C@H]1OC(C)=O)[C@H]32 | 88.2%
